Assay results as given in PubChem BioAssay (Tox21).
Inconclusive results are not listed. The source made the active and inactive calls. Unless noted, calls follow the shape of the dose curve; as a rule, active = well fitted curve in the direction sought with a large enough effect in the repeat runs; inconclusive = weak or mixed curves; inactive = no such curve, though single readings can be large; an effect the other way counts as inactive or inconclusive.

Legend:
[1] = qHTS assay to identify small molecule antagonists of the glucocorticoid receptor (GR) signaling pathway - cell viability counter screen (AID 720693); also: nearly all actives have a fitted effect of over 55% in size; also: potency is read from the fitted curve at half-maximal effect
[2] = qHTS assay for identifying genotoxic compounds that show differential cytotoxicity against isogenic chicken DT40 cell lines with known DNA damage response pathways - wild type cell line (AID 743012); also: nearly all actives have a fitted effect of over 60% in size; also: potency is read from the fitted curve at half-maximal effect
How it was run: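 Wild-type DT40 cells (300/well) exposed to compounds for 40 hours at 37 C/5% CO2. Viability read by CellTiter-Glo luminescence after 30 min at room temperature.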

[3] = qHTS assay for identifying genotoxic compounds that show differential cytotoxicity against isogenic chicken DT40 cell lines with known DNA damage response pathways - Rev3 mutant cell line (AID 743014); also: nearly all actives have a fitted effect of over 55% in size; also: potency is read from the fitted curve at half-maximal effect
[4] = qHTS assay for identifying genotoxic compounds that show differential cytotoxicity against isogenic chicken DT40 cell lines with known DNA damage response pathways - Rad54/Ku70 mutant cell line (AID 743015); also: nearly all actives have a fitted effect of over 60% in size; also: potency is read from the fitted curve at half-maximal effect
[5] = qHTS assay to identify small molecule antagonists of the androgen receptor (AR) signaling pathway - cell viability counter screen (AID 743033; also: nearly all actives have a fitted effect of over 45% in size)
[6] = qHTS assay to identify small molecule antagonists of the androgen receptor (AR) signaling pathway using the MDA cell line - cell viability counter screen (AID 743041; also: nearly all actives have a fitted effect of over 45% in size)
How it was run: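 R1881-driven MDA-kb2 AR-luc cells, 3,000/well, were dosed with library compounds for 16 h; cell health came from CellTiter-Fluor fluorescence in the reporter wells.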

[7] = qHTS assay to identify small molecule antagonists of the thyroid receptor (TR) signaling pathway - cell viability counter screen (AID 743064); also: nearly all actives have a fitted effect of over 50% in size; also: potency is read from the fitted curve at half-maximal effect
How it was run: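 GH3.TRE-Luc rat pituitary cells dosed after 4 hr plating, co-stimulated with T3 at 1 nM final, incubated 23.5 h at 37 C. Viability measured in the same wells by CellTiter-Fluor fluorescence after 30 min further at 37 C.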

[8] = qHTS assay to identify small molecule antagonists of the thyroid receptor (TR) signaling pathway (AID 743065); also: nearly all actives have a fitted effect of over 55% in size; also: potency is read from the fitted curve at half-maximal effect
How it was run: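 Antagonism measured as loss of luciferase signal in GH3 cells stably carrying a TRE-luciferase reporter, co-treated with compound and T3 (1 nM final) for 23.5 h at 37 C. Viability was read in the same well by CellTiter-Fluor.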

[9] = tested on: thyroid hormone receptor (rat, GH3 cells); assay: qHTS assay to identify small molecule agonists of the thyroid receptor (TR) signaling pathway (AID 743066; calls by dose curve; also: potency is read from the fitted curve at half-maximal effect)
[10] = target: Estrogen receptor (Homo sapiens) (UniProt P03372); assay: qHTS assay to identify small molecule antagonists of the estrogen receptor alpha (ER-alpha) signaling pathway (AID 743069; active = well fitted curve in the direction sought with a large enough effect in the signal ratio in the repeat runs, not every such curve was filed as active; the % refers to the signal ratio)
Estrogen receptor (Homo sapiens), sequence (P03372 whole entry, looked up): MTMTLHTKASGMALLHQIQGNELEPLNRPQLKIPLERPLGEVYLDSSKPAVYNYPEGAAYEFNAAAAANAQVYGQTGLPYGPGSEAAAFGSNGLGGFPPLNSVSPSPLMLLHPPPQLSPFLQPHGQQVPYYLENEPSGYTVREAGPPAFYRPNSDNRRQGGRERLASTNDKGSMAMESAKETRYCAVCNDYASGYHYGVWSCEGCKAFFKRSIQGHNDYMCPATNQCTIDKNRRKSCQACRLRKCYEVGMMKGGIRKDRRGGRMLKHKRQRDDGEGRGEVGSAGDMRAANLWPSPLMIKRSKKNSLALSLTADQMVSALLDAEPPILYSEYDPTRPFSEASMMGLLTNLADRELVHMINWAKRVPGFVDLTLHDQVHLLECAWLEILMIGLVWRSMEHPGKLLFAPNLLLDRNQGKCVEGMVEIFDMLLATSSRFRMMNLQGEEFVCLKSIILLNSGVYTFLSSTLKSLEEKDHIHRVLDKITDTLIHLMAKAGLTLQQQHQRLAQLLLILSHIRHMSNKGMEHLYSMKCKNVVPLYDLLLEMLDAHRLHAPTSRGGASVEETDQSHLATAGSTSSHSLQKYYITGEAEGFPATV
How it was run: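 Compound effects are measured against 17beta-estradiol stimulation in HEK293 cells with a UAS-controlled beta-lactamase reporter for ER-alpha. Exposure lasts 18 hr at 37C; LiveBLAzer B/G FRET substrate follows for 2 hr at room temperature.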

[11] = qHTS assay to identify small molecule antagonists of the estrogen receptor alpha (ER-alpha) signaling pathway - cell viability counter screen (AID 743074; calls by dose curve;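 also: HEK293 cells carrying ER-alpha-UAS-bla reporter stimulated with 17beta-estradiol; nearly all actives have a fitted effect of over 45% in size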)
[12] = target: Estrogen receptor (Homo sapiens) (UniProt P03372); assay: qHTS assay to identify small molecule agonists of the estrogen receptor alpha (ER-alpha) signaling pathway (AID 743075; calls by dose curve)
[13] = target: Estrogen receptor (Homo sapiens) (UniProt P03372); assay: qHTS assay to identify small molecule agonists of the estrogen receptor alpha (ER-alpha) signaling pathway using the BG1 cell line (AID 743079); also: nearly all actives have a fitted effect of over 20% in size
[14] = qHTS assay to identify small molecule antagonists of the estrogen receptor alpha (ER-alpha) signaling pathway using the BG1 cell line (AID 743080; calls by dose curve;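 also: BG1 cells stimulated with 17beta-estradiol alongside compound; series mostly up to about 70 µM; nearly all actives have a fitted effect of over 25% in size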)
How it was run: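 BG1-Luc-4E2 cells (endogenous full-length ER-alpha, stable 4×ERE-luciferase) were starved 5 days in phenol-red-free medium with 10% charcoal-stripped FBS, plated 24 h, then given compound plus 17beta-estradiol for 21.5 h at 37 C; ONE-Glo luminescence read after 30 min.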

[15] = qHTS assay to identify small molecule antagonists of the estrogen receptor alpha (ER-alpha) signaling pathway using the BG1 cell line - cell viability counter screen (AID 743081);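 also: compound given together with 17beta-estradiol as the ER stimulus; series mostly up to about 70 µM; nearly all actives have a fitted effect of over 45% in size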
Aromatase (Homo sapiens) = Aromatase (Homo sapiens) (UniProt P11511); assay: qHTS assay to identify aromatase inhibitors (AID 743083); also: series mostly up to about 70 µM; nearly all actives have a fitted effect of over 55% in size
Aromatase (Homo sapiens), sequence (P11511 whole entry, looked up): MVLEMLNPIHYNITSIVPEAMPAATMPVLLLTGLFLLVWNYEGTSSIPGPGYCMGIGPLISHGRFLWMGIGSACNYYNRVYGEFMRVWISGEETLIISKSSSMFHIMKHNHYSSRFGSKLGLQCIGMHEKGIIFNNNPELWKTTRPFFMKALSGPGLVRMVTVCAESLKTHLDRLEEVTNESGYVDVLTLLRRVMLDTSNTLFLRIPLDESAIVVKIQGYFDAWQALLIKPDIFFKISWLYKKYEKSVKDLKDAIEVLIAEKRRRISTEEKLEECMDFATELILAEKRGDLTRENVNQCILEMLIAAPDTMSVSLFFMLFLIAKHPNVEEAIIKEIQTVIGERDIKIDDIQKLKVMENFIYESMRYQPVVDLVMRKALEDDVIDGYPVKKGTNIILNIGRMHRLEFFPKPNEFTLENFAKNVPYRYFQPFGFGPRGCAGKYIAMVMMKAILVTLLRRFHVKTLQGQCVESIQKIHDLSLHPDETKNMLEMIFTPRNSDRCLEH

Measured: Potency

Cc1ccccc1OCC1CO1 (stereo not drawn)
inactive: all assays above

CCCCCC(=O)OCC
not listed: [14]
inactive: all other assays above

SCCSCCS
not listed: [10] | [12] | [13] | [14]
inactive: all other assays above

C1=CCC(c2ccccc2)CC1 (stereo not drawn)
active: [2] 61.1 µM | [3] 30.6 µM | [4] 54.5 µM
not listed: [7] | [10] | [12] | [13] | [14]
inactive: all other assays above

O=C(O)C(=O)Nc1cccc(-c2nn[nH]n2)c1
not listed: [10] | [12] | [13] | [14] | [15]
inactive: all other assays above

COCCOCCOCCOC
not listed: [10] | [12] | [13] | [14]
inactive: all other assays above

C=C(C)[C@@H]1CC[C@@H](C)C[C@@H]1O
not listed: [8] | [9] | [10] | [12] | [13] | [14]
inactive: all other assays above

CN(C)CCOCCN(C)CCO
not listed: [14]
inactive: all other assays above

O=C1NC2NC(=O)NC2N1 (stereo not drawn)
not listed: [10] | [12] | [13] | [14]
inactive: all other assays above

C=COCCOCCOC=C
not listed: [10] | [12] | [13] | [14]
inactive: all other assays above

N#CCCOCCOCCC#N
active: [3] 61.1 µM
not listed: [14]
inactive: all other assays above

OCCCCCCCl
not listed: [13]
inactive: all other assays above

COc1cc2c(Nc3ccc(Br)cc3F)ncnc2cc1OCC1CCN(C)CC1
inactive: [5] | [6] | [10] | [13] | Aromatase (Homo sapiens)
active: [1] 23.9 µM | [2] 5.31 µM | [3] 5.96 µM | [4] 6.68 µM | [7] 4.73 µM | [8] 5.31 µM

COc1ccc(N=Nc2cc(C)c(N=Nc3ccc(S(=O)(=O)O)cc3)cc2OC)cc1
inactive: [1] | [2] | [3] | [4] | [5] | [6] | [7] | [11] | Aromatase (Homo sapiens)

O=C(O)CCNC(=O)c1ccccc1
active: [9] 11.9 µM
not listed: [13]
inactive: all other assays above

O=C(O)/C=C/c1ccccc1
not listed: [14]
inactive: all other assays above

CCCCC(CC)COC(=O)c1ccccc1 (stereo not drawn)
not listed: [14]
inactive: all other assays above

C=CC(C)(O)CC/C=C(\C)CC (stereo not drawn)
not listed: [14]
inactive: all other assays above

Cc1cccc(NC(=S)N(C)C)c1
not listed: [10] | [12] | [13] | [14] | Aromatase (Homo sapiens)
inactive: all other assays above

CN(C)CCCNCCC#N
not listed: [10] | [12] | [13] | [14]
inactive: all other assays above

C=C[C@@H](C)CCC=C(C)C
not listed: [10] | [12] | [13] | [14]
inactive: all other assays above

C=C(C)C(=O)OC1CC(C)CC(C)(C)C1 (stereo not drawn)
not listed: [10] | [12] | [13] | [14]
inactive: all other assays above
